ELG1 genotox = inducers of genotoxicity in HEK293T ELG1-luciferase cells; AID 504466; HEK293T ELG1-luciferase reporter, luminescence, 16 h; 1.3% of 330,000 active; Potency, µM (top dose mostly 46 µM), for inactives: at the highest dose activity change, positive = activation, actives largely listed as activators; note: % of control where 0% means no effect; nearly all actives have a fitted effect of over 60% in size
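Genotoxicity was scored as increased ELG1-luciferase reporter signal, measured by ONE-Glo luminescence (30 min, room temperature). Compound or vehicle exposure of the HEK293T reporter cells lasted 16 hr at 37°C.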
KinaseGlo FLuc = blocks Kinase-Glo luciferase, a counter-screen artifact | AID 1379 | Kinase-Glo luciferase, ATP luminescence, 8 min | Q27757 | Potency, µM (titrated, usually from 38.3 µM), for inactives: top-dose activity change, negative = inhibition, actives largely listed as inhibitors | 0.28% of 200,000 active; note: % is set by controls: 0 for no effect and ±100 for the full control effect; nearly all actives have a fitted effect of over 60% in size
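Kinase-Glo luciferase light output from ATP and luciferin was measured with 10 uM ATP, within the enzyme's linear range. Buffer: 50 mM imidazole pH 7.2, 50 mM KCl, 7 mM MgCl2, 0.01% Tween 20, 0.05% BSA; luminescence read after 8 min at ambient temperature.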
FLuc counter = inhibits or activates purified firefly luciferase, miR-21 counter-screen; P08659; 6.9% of 360,000 active; Potency, µM (series often up to 57.5 µM), without a hit: at the highest dose activity change, negative = inhibition, hits mostly inhibitors; purified FLuc, Km substrates, luminescence inhibition; AID 588342;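 note: plate controls were vehicle for no effect and reference inhibitor for full effect; nearly all actives have a fitted effect of over 55% in size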
Target sequence (P08659 whole entry, looked up): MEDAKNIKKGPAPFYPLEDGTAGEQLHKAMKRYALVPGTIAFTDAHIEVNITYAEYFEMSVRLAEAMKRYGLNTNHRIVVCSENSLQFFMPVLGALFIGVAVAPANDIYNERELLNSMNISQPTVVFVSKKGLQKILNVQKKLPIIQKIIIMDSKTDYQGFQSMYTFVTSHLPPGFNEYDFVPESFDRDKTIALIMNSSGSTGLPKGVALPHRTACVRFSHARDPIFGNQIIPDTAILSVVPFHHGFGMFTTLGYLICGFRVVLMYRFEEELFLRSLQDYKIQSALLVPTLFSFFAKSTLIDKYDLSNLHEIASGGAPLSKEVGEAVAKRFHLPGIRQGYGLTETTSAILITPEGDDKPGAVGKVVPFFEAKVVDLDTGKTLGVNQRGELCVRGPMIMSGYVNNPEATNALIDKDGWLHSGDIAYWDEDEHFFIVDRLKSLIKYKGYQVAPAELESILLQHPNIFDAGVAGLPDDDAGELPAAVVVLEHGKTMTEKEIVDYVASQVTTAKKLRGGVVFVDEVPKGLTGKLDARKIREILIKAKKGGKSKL
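Purified P. pyralis luciferase (10nM final) with 10uM D-luciferin and 10uM ATP (Km levels) in 50mM Tris acetate pH 7.5, 10mM Mg acetate, 0.01% Tween-20, 0.05% BSA; qHTS 6-point titration, ~60 µM downward; luminescence read.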
NPC1 promoter act = NPC1 promoter activation; Huh7 NPC1 promoter luciferase reporter, 24 h; Potency, µM (top dose mostly 9.22 µM), without a hit: at the highest dose activation, usual class: activators; 2.4% of 320,000 active; note: % of control where 0% means no effect; nearly all actives have a fitted effect of over 60% in size
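Huh7 reporter cells (NPC1 promoter driving luciferase) are dosed with compound for 24 h at 37 °C, 5% CO2; luciferase detection reagent is then added and luminescence measured after 10 min at ambient temperature.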
Rab9 promoter act = activates the Rab9 promoter; Huh7 Rab9 promoter-luciferase reporter, luminescence, 24 h; Potency, µM (series often up to 9.22 µM), inactives show top-dose activation, negative = inhibition, hits mostly activators; 2.8% of 320,000 active; AID 485297; note: % of control where 0% means no effect; nearly all actives have a fitted effect of over 60% in size
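Using Huh7 cells stably transfected with Rab9 promoter–luciferase, compounds were incubated 24 h at 37 °C, 5% CO2; luciferase luminescence was read 10 min after reagent addition.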
SMN2 splice up = SMN2 splice variant enhancement | 2.8% of 210,000 active | AID 1458 | HEK293 SMN2-luciferase splicing reporter, luminescence, 30-36 h | Potency, µM (top dose mostly 46.1 µM), for the others: at the highest dose activity change, positive = activation, most hits filed as activators; note: % of control where 0% means no effect; nearly all actives have a fitted effect of over 55% in size
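HEK293 cells carry an SMN2 […]–luciferase reporter in which exon 7 inclusion puts luciferase in frame. Cells were plated 10-12 h before compound addition, then incubated 30-36 h at 37C. ONE-Glo luminescence was read; sodium butyrate at 4.5 mM final served as control.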
An asterisk follows results filed as active; u = inconclusive; x = not tested or not shown; [ ] = dose if it differs, or a comment. Shown are actives, neighbours in structure and some others; about 7.3% of the full set was active somewhere. Calls come from the whole dose curve; as a rule, active = well fitted curve in the direction sought with a large enough effect; inconclusive = small, poorly fitted or top-dose-only effect, or another doubt; inactive = no such curve, though single readings can be large; an effect the other way counts as inactive or inconclusive. Potency is the fitted concentration of half-maximal effect.

SMILES | ELG1 genotox | KinaseGlo FLuc | FLuc counter | NPC1 promoter act | Rab9 promoter act | SMN2 splice up
COc1cc(/C=N/NC(=O)c2nc(-c3ccccc3)n(-c3ccccc3)n2)ccc1O | 1% | 0% | u | 3% | 1% | -9%
Cc1cc(C2=NNC(=NC3CC3)SC2)c(C)n1Cc1ccco1 | 18% | u | 0.12µM* | -34% | -50% | -70%
Cc1cc(C(=O)N/N=C/c2ccc([N+](=O)[O-])s2)n[nH]1 | -9% | x | -2% | 4% | -14% | x
COc1ccc(-c2ccn(-c3cccc(F)n3)n2)cc1 | u | -7% | 15µM* | 3.2µM* | 2.2µM* | -55%
COc1ccc(/C=C/C(=O)OCC(=O)Nc2ccc(OC)c(S(=O)(=O)N3CCCCC3)c2)cc1 | 0% | 4% | 6µM* | -2% | -3% | 11%
Cc1cccc(N2CCN(C(=O)C3CCN(S(=O)(=O)c4c(C)noc4/C=C/c4ccccc4F)CC3)CC2C)c1 (stereo not drawn) | x | x | 4% | x | x | x
CCCCn1c(=O)[nH]c2nc3cc(N)ccc3nc2c1=O | 17% | -3% | -26% | u | 3.2µM* | u
Cc1ccc(O)c(C2=Nc3ccccc3C2(C)C)c1 | u | -6% | 12µM* | 29% | u | 11%
COc1ccc(-n2nc(C(=O)NCC(=O)N3CCCC(C)C3)c3ccccc3c2=O)cc1 (stereo not drawn) | -6% | x | 5.4µM* | -24% | 17% | x
COc1ccc(NC2=Nc3cccc4cccc2c34)cc1 | 11% | -1% | 13µM* | -2% | -2% | -11%[1.84 µM]
Cc1ncc(/C=C2\C(=O)Nc3ccccc32)[nH]1 | 8% | x | u | u | 15% | x
Cc1c(/C(O)=C2\C(=O)C(=O)N(CCN(C)C)C2c2ccccc2)cnn1-c1ccccc1 (stereo not drawn) | u | x | 17µM* | 19% | 21% | x
O=[N+]([O-])c1ccc(NN=C2c3ccccc3Cc3ccccc32)c([N+](=O)[O-])c1 | x | -1%[7.66 µM] | x | x | x | -4%[9.22 µM]
CCn1cc([N+](=O)[O-])c(C(=O)NCc2ccc3c(c2)OCO3)n1 | -1% | x | 3% | 2% | -1% | x
Cc1ccc(-c2nc(-c3cc4c([nH]c3=O)CC(C)(C)CC4=O)sc2C)cc1 | x | x | 3% | x | x | 3%
CCC(=O)NNc1ncnc2c1cnn2-c1ccccc1 | 11% | -2% | 6% | -5% | -2% | 19%
COc1ccc(-c2cc(C(=O)NCCCN3CCCC3=O)c3ccccc3n2)cc1 | -6% | x | 12µM* | -2% | -4% | x
O=C1CN(C(=O)c2ccc(S(=O)(=O)N3CCCC3)cc2)C(c2ccccc2)c2cc(Br)ccc2N1 (stereo not drawn) | x | x | 1% | x | x | 15%
Cc1ccc(NC(=O)c2ccc3ncsc3c2)cc1S(=O)(=O)N(C)C | u | x | 2.1µM* | 0.35µM* | 0.35µM* | x
Cc1ccc(C)c(N2CCN(C(=O)c3csc4ccccc34)CC2)c1 | -1% | -1% | 0% | -2% | 0% | -14%
Cc1cc(C)n2nc(C(=O)NCCc3ccccc3)nc2n1 | 23µM* | 0% | u | u | 22% | 26%
COc1ccc(C(=O)N2CCN(C(=O)COc3ccc(Br)cc3)CC2)cc1OC | x | x | 17µM* | x | x | 5%
N/C(=N\OC(=O)c1cccnc1)c1ccccc1Cl | 3% | -6% | 17µM* | 23% | 20% | -33%
Cc1ccc(C)c(S(=O)(=O)c2nnn3c2nc(N2CCCCC2)c2sccc23)c1 | x | x | -8% | x | x | x
COC(=O)CC1Oc2ccc(Cl)cc2-n2cc(-c3ccc(C)cc3)nc21 (stereo not drawn) | x | x | -7% | x | x | 1%
SMILES | ELG1 genotox | KinaseGlo FLuc | FLuc counter | NPC1 promoter act | Rab9 promoter act | SMN2 splice up
Cc1ccc(C2=Nc3ccccc3NC(c3ccncc3)=N2)cc1 | x | x | -9% | x | x | 0%
CCCNCc1nnc(-c2ccccc2Cl)o1 | 8% | 15% | -25% | 2% | 0% | 24%
Cc1cccc(N2CCN(C(=O)c3c4c(nc5ccccc35)C(=O)N(C3CCCCC3)C4)CC2)c1C | x | x | -3% | x | x | x
Nc1ccc2c(c1)C/C(=C/c1ccco1)C2=O | 21µM* | -15% | 0.6µM* | 2.8µM* | 2µM* | u
O=C1OC2(CCCC2)OC(=O)C1=Cc1c[nH]c2ccccc12 | u | -3% | -5% | 1.1µM* | 0.89µM* | x
O=C(Nc1nc2ccccc2s1)c1ccc(OCC2CCCO2)cc1 (stereo not drawn) | u | x | 0.76µM* | 3.2µM* | 0.4µM* | x
COc1cc(/C=N\Nc2cc(=O)n(C)c(=O)n2C)ccc1O | 1% | -16% | u | 6% | 5% | -1%
Cc1cccc(NC(=O)Cn2nc(-c3ccccc3)c3cnc4ccccc4c32)c1 | x | x | 0% | x | x | x
CCOc1ccc(NC(=O)CNc2ccc(C)cc2Cl)cc1 | 2% | 2% | 9.5µM* | -1% | -5% | -8%
CCCCCC(=O)N/N=C/c1ccc(N(C)C)cc1 | u | 0% | 12µM* | u | u | u
O=C(O)c1ccncc1.O=C(O)c1ccncc1.[NH2-].[NH2-].[Pt] | x | -3%[7.66 µM] | x | x | x | -7%[9.22 µM]
O=C(Nc1ccccc1C(=O)N/N=C/c1ccccc1)c1ccco1 | -3% | x | 2.7µM* | u | 28% | x
COc1cc(-c2noc(-c3ccccc3C(=O)NCc3ccco3)n2)cc(OC)c1OC | -20% | 1% | -2% | 0% | -5% | 30%
Cc1cccc2c1-c1sc(C(=O)N(C)c3cccc(Cl)c3)cc1CO2 | x | x | -12% | x | x | -16%
COc1ccc(CNC(=O)CCC2N=C3c4ccccc4N=C(SCc4ccc(F)cc4)N3C2=O)cc1 (stereo not drawn) | x | x | -8% | x | x | x
CCC(=O)c1ccc(N2CCCCCC2)c(F)c1 | u | -3% | 21µM* | 28% | 22% | 10%
O=C1/C(=C/c2ccc(O)c(O)c2)Oc2cc(O)ccc21 | 15µM* | x | 15µM* | u | 20% | x
CCCOc1cccc(C(=O)Nc2ccc3c(c2)OCCO3)c1 | 2.3µM* | x | 0.95µM* | 3.2µM* | u | x
CCC(CC)NC(=O)c1cccc(NC(=O)C(C)C)c1 | -1% | 2% | 0% | -1% | -1% | u
CN(C)C1(CNC(=O)COc2ccc(C(C)(C)C)cc2)CCCCC1 | x | x | 1% | x | x | x

Screening data as filed in PubChem.
